Each structure is given as a SMILES string. Activity calls are given as the source filed them. Rule as the data show it, unless noted: active = inhibition above about 28%; inactive = the rest.

The target of the first assay is Single-stranded DNA-binding protein (Escherichia coli (strain K12)) (UniProt P0AGE0). In words: E. coli SSB displacement from DNA, counter-screen for HCV NS3 helicase inhibitor project, biochemical, fluorescence polarization, NIH Clinical Collection (AID 743271). Particulars: active compounds read high, concentration not given here. On the technique in general: Counterscreens check selectivity or assay interference.
For the compound `O=C(O)COCCN1CCN([C@@H](c2ccccc2)c2ccc(Cl)cc2)CC1`, the inhibition is -1.64% (inactive).
`CO[C@H]1C=CO[C@@]2(C)Oc3c(C)c(O)c4c(O)c(c5c(c4c3C2=O)=NC2(CCN(CC(C)C)CC2)N=5)NC(=O)C(C)=CC=C[C@H](C)[C@H](O)[C@@H](C)[C@@H](O)[C@@H](C)[C@H](OC(C)=O)[C@@H]1C`: the inhibition is 1.44% (inactive).
Consider `CO[C@H]1C=CO[C@@]2(C)Oc3c(C)c(O)c4c(O)c(c(/C=N/N5CCN(C6CCCC6)CC5)c(O)c4c3C2=O)NC(=O)C(C)=CC=C[C@H](C)[C@H](O)[C@@H](C)[C@@H](O)[C@@H](C)[C@H](OC(C)=O)[C@@H]1C`, for which the inhibition is 9.91% (inactive).
On to `CC/C(O)=N/S(=O)(=O)c1ccc(-c2c(-c3ccccc3)noc2C)cc1`, for which the inhibition is -2.76% (inactive).

System in another assay: not listed separately
As to the kind of experiment: fluorescence interference in NS3h assay format, artefact control for HCV NS3 helicase inhibitor project, biochemical, NIH Clinical Collection (AID 743272; call rule not given here;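 also: HCV NS3 helicase with a Cy5 labelled single stranded DNA probe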). Particulars: fluorescence interference counterscreen, active compounds read low.
Turning to `O=C(O)COCCN1CCN([C@@H](c2ccccc2)c2ccc(Cl)cc2)CC1`, the fluorescence ratio is 0.95 (inactive).
Turning to `CO[C@H]1C=CO[C@@]2(C)Oc3c(C)c(O)c4c(O)c(c5c(c4c3C2=O)=NC2(CCN(CC(C)C)CC2)N=5)NC(=O)C(C)=CC=C[C@H](C)[C@H](O)[C@@H](C)[C@@H](O)[C@@H](C)[C@H](OC(C)=O)[C@@H]1C`, the fluorescence ratio is 0.96 (inactive).
Turning to `CO[C@H]1C=CO[C@@]2(C)Oc3c(C)c(O)c4c(O)c(c(/C=N/N5CCN(C6CCCC6)CC5)c(O)c4c3C2=O)NC(=O)C(C)=CC=C[C@H](C)[C@H](O)[C@@H](C)[C@@H](O)[C@@H](C)[C@H](OC(C)=O)[C@@H]1C`, the fluorescence ratio is 1.01 (inactive).
For the compound `CC/C(O)=N/S(=O)(=O)c1ccc(-c2c(-c3ccccc3)noc2C)cc1`, the fluorescence ratio is 1.01 (inactive).

In general, inhibition refers to the drop in the measured response relative to a control, in per cent.

Values taken from PubChem BioAssay.
